Laboratory results as given in PubChem BioAssay (Tox21).
Results filed as inconclusive are left out. The source made the active and inactive calls. Unless noted, calls come from the whole dose curve; as a rule, active = well fitted curve in the direction sought with a large enough effect in the repeat runs; inconclusive = weak or mixed curves; inactive = no such curve, though single readings can be large; an effect the other way counts as inactive or inconclusive.

Legend:
[1] = qHTS assay to identify aromatase inhibitors - cell viability counter screen (AID 743084);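 note: cells stimulated with testosterone during compound exposure; nearly all actives have a fitted effect of over 55% in size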
[2] = biological target: Aryl hydrocarbon receptor (Homo sapiens) (UniProt P35869); test: qHTS assay to identify small molecule that activate the aryl hydrocarbon receptor (AhR) signaling pathway (AID 743085);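 note: HG2L7.5c1 human HepG2 liver cells with stably integrated DRE-driven firefly reporter; series mostly up to about 70 µM; nearly all actives have a fitted effect of over 15% in size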
In short: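 A multiplexed format paired cell viability (CellTiter-Fluor fluorescence) with AhR-dependent luciferase output (ONE-Glo luminescence) in the same wells of HepG2 DRE-luc cells after 24 h compound exposure at 37C.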

[3] = qHTS assay to identify small molecule that activate the aryl hydrocarbon receptor (AhR) signaling pathway - cell viability counter screen (AID 743086);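 note: HepG2 liver cells carrying the AhR DRE luciferase reporter; series mostly up to about 70 µM; nearly all actives have a fitted effect of over 45% in size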
In short: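 Cytotoxicity counter screen: CellTiter-Fluor signal (30 min, 37 C) in 4000 HepG2 cells/well carrying the DRE-luciferase reporter, following 24 h compound exposure at 37 C.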

[4] = biological target: Peroxisome proliferator-activated receptor gamma (Homo sapiens) (UniProt P37231); test: qHTS assay to identify small molecule agonists of the peroxisome proliferator-activated receptor gamma (PPARg) signaling pathway (AID 743094; active = well fitted activation curve with a large enough effect in the signal ratio in the repeat runs, not every such curve was filed as active; the % refers to the signal ratio)
In short: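 Following 5 h plating at 37C, PPARg-bla HEK293H cells receive compound or DMSO for 17 h; fluorescence intensity is recorded after LiveBLAzer B/G loading for 1 h at room temperature.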

[5] = biological target: Peroxisome proliferator-activated receptor gamma (Homo sapiens) (UniProt P37231); test: qHTS assay to identify small molecule antagonists of the peroxisome proliferator-activated receptor gamma (PPARg) signaling pathway (AID 743191; calls by dose curve; note: series mostly up to about 63 µM; nearly all actives have a fitted effect of over 30% in size)
In short: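 Beta-lactamase reporter under UAS control in HEK293H PPARg-bla cells; compound treatment 17 h at 37C. Read-out: fluorescence intensity after 1 h room-temperature incubation with LiveBLAzer B/G FRET substrate.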

[6] = qHTS assay to identify small molecule antagonists of the peroxisome proliferator-activated receptor gamma (PPARg) signaling pathway - cell viability counter screen (AID 743194); note: nearly all actives have a fitted effect of over 55% in size
In short: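 Viability was measured as CellTiter-Glo luminescence in GeneBLAzer PPARg UAS-bla HEK293H cells. These cells had been exposed 17 h at 37 C to compounds together with rosiglitazone at 50 nM final, with the beta-lactamase readout taken in the same wells.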

[7] = qHTS assay for small molecule agonists of the antioxidant response element (ARE) signaling pathway (AID 743202; active = well fitted activation curve with a large enough effect in the signal ratio in the repeat runs, not every such curve was filed as active; the % refers to the signal ratio)
In short: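 Quantitative high-throughput format in HepG2 cells bearing an integrated ARE-beta-lactamase reporter. Compound exposure lasted 16 h at 37 C, and fluorescence was read 2 h after adding LiveBLAzer B/G substrate at room temperature.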

[8] = qHTS assay for small molecule agonists of the antioxidant response element (ARE) signaling pathway - cell viability counter screen (AID 743203; calls by dose curve; note: nearly all actives have a fitted effect of over 55% in size)
In short: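 Compounds in DMSO were pinned onto ARE-bla HepG2 cells plated 5 hrs earlier at 2,000 cells/well. Sixteen hours later at 37C/5% CO2, CellTiter-Glo was added and luminescence measured after 30 min at room temperature.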

[9] = qHTS assay for small molecule activators of the heat shock response signaling pathway - cell viability counter screen (AID 743209); note: nearly all actives have a fitted effect of over 50% in size
In short: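 Counter screen for cytotoxicity in HeLa HSE-bla reporter cells. Treatment was 5 h at 37 C; viability was detected by luminescent ATP assay (CellTiter-Glo) in the same wells as the beta-lactamase read.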

[10] = qHTS assay for small molecule activators of the heat shock response signaling pathway (AID 743210; active = well fitted activation curve with a large enough effect in the signal ratio in the repeat runs, with a control signal flat, not every such curve was filed as active; the % refers to the signal ratio;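 note: HeLa cells with beta-lactamase reporter driven by heat shock elements; series mostly up to about 63 µM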)
In short: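 HeLa HSE-bla cells, overnight plating; cpd in DMSO 5 h, 37 C; LiveBLAzer B/G FRET substrate 2.5 h RT; fluorescence intensity read.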

[11] = qHTS assay to identify small molecule agonists of the peroxisome proliferator-activated receptor delta (PPARd) signaling pathway - cell viability counter screen (AID 743211); note: nearly all actives have a fitted effect of over 55% in size
In short: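 Tox21 library compounds, delivered in DMSO, were incubated 17 h with PPARd-bla HEK293H cells; cytotoxicity was taken from CellTiter-Glo luminescence read 30 min after reagent addition.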

[12] = biological target: Peroxisome proliferator-activated receptor delta (Homo sapiens) (UniProt Q03181); test: qHTS assay to identify small molecule agonists of the peroxisome proliferator-activated receptor delta (PPARd) signaling pathway (AID 743212; calls by dose curve)
In short: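 HEK293H PPARd-bla cells; 5 h preincubation 37 C/5% CO2; compound (DMSO) 37 C; LiveBLAzer B/G FRET substrate 2 h RT; fluorescence intensity.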

[13] = qHTS assay to identify small molecule antagonists of the peroxisome proliferator-activated receptor delta (PPARd) signaling pathway - cell viability counter screen (AID 743213); note: nearly all actives have a fitted effect of over 50% in size
In short: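 Viability counter-screen, qHTS format: PPARd-bla HEK293H, L165041 300 nM final, 17 h compound exposure at 37 C, CellTiter-Glo luminescence after 30 min RT.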

[14] = qHTS assay to identify small molecule agonists of the farnesoid-X-receptor (FXR) signaling pathway - cell viability counter screen (AID 743218); note: nearly all actives have a fitted effect of over 45% in size
In short: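 After 16 h at 37 C with test compounds, FXR-bla HEK 293T cells were given LiveBLAzer B/G substrate for 2 h at RT and then CellTiter-Glo; luminescence was taken after 30 min.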

[15] = qHTS assay to identify small molecule antagonists of the farnesoid-X-receptor (FXR) signaling pathway - cell viability counter screen (AID 743221; active = well fitted cell-killing curve with a large enough effect in the repeat runs, not every such curve was filed as active; note: nearly all actives have a fitted effect of over 50% in size)
In short: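 Cytotoxicity is taken from ATP luminescence (CellTiter-Glo, 30 min, room temperature) in FXR-bla HEK 293T cells previously incubated 16 h at 37 C with compound and chenodeoxycholic acid at 50 uM final.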

[16] = biological target: Bile acid receptor (Homo sapiens) (UniProt Q96RI1); test: qHTS assay to identify small molecule antagonists of the farnesoid-X-receptor (FXR) signaling pathway (AID 743217; active = well fitted inhibition curve with a large enough effect in the signal ratio in the repeat runs, not every such curve was filed as active; the % refers to the signal ratio)
In short: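 In this cell-based antagonist screen, inhibition of CDCA-driven (50 uM final) UAS-beta-lactamase expression in HEK 293T cells was measured by FRET fluorescence following 16 h compound exposure at 37 °C.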

[17] = biological target: Bile acid receptor (Homo sapiens) (UniProt Q96RI1); test: qHTS assay to identify small molecule agonists of the farnesoid-X-receptor (FXR) signaling pathway (AID 743220; active = well fitted activation curve with a large enough effect in the signal ratio in the repeat runs, not every such curve was filed as active; the % refers to the signal ratio)
In short: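 Beta-lactamase reporter under UAS control in GeneBLAzer FXR HEK 293T cells (5000/well) measured with LiveBLAzer FRET substrate after 2 h at room temperature. Compound exposure lasted 16 h at 37C.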

[18] = biological target: Vitamin D3 receptor (Homo sapiens) (UniProt P11473); test: qHTS assay to identify small molecule agonists of the vitamin D receptor (VDR) signaling pathway (AID 743222; calls by dose curve)
In short: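 VDR-bla cells were seeded, left 4 h, treated with compounds in DMSO for 16 h, incubated 2 h at RT with B/G FRET substrate, and read for fluorescence.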

[19] = biological target: Vitamin D3 receptor (Homo sapiens) (UniProt P11473); test: qHTS assay to identify small molecule antagonists of the vitamin D receptor (VDR) signaling pathway (AID 743223; active = well fitted inhibition curve with a large enough effect in the signal ratio in the repeat runs, not every such curve was filed as active; the % refers to the signal ratio)
In short: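 Quantitative HTS in VDR-bla reporter cells stimulated with 1alpha,25-dihydroxyvitamin D3, 3 nM final. Compound exposure 16 h, 37C, 5% CO2. Read-out: beta-lactamase FRET substrate fluorescence, 2 h RT.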

Measured: Potency

Sequence of Aryl hydrocarbon receptor (Homo sapiens) (P35869 whole entry, looked up): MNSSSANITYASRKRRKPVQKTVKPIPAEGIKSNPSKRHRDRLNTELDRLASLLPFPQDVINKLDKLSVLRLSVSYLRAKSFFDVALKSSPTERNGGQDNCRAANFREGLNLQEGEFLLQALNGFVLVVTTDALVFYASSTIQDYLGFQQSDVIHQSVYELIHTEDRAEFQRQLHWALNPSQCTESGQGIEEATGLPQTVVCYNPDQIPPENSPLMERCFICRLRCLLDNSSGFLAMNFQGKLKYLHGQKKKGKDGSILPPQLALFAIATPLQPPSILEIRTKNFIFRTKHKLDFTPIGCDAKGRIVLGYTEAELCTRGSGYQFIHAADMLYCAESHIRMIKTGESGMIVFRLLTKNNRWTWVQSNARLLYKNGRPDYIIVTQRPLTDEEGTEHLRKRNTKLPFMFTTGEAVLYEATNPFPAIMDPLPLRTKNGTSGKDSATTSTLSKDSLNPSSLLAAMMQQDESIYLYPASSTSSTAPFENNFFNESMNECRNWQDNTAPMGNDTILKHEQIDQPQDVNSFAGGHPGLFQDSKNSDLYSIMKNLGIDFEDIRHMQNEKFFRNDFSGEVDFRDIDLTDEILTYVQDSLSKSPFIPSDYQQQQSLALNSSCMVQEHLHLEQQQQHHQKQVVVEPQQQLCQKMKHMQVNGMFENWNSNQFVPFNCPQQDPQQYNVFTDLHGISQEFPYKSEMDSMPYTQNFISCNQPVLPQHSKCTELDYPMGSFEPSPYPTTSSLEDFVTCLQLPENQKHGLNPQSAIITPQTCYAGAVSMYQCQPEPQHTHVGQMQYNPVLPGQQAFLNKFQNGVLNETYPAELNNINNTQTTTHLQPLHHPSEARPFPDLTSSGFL
Sequence of Peroxisome proliferator-activated receptor gamma (Homo sapiens) (P37231 whole entry, looked up): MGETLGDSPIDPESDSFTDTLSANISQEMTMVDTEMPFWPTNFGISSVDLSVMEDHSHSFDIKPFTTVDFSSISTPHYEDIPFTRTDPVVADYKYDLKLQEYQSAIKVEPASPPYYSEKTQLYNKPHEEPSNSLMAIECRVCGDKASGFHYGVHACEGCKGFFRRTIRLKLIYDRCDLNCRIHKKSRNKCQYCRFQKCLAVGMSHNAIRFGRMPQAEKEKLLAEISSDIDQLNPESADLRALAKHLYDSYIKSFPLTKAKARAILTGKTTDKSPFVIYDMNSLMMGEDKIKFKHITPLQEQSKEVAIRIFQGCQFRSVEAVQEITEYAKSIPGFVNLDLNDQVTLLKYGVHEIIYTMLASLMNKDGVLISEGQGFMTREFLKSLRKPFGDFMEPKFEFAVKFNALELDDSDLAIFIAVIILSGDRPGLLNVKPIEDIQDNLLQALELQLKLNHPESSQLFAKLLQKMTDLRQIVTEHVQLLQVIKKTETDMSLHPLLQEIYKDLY
Sequence of Vitamin D3 receptor (Homo sapiens) (P11473 whole entry, looked up): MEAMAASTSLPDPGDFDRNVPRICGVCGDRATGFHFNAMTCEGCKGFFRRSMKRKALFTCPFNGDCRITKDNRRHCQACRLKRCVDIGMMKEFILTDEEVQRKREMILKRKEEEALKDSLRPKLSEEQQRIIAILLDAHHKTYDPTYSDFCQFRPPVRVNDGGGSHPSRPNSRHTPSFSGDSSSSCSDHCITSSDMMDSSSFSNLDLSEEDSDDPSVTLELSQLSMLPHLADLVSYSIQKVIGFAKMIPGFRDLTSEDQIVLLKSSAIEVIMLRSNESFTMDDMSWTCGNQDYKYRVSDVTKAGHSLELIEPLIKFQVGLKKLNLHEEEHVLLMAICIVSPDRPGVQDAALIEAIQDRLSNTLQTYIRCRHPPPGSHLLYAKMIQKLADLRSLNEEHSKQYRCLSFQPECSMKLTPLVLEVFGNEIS
Sequence of Bile acid receptor (Homo sapiens) (Q96RI1 whole entry, looked up): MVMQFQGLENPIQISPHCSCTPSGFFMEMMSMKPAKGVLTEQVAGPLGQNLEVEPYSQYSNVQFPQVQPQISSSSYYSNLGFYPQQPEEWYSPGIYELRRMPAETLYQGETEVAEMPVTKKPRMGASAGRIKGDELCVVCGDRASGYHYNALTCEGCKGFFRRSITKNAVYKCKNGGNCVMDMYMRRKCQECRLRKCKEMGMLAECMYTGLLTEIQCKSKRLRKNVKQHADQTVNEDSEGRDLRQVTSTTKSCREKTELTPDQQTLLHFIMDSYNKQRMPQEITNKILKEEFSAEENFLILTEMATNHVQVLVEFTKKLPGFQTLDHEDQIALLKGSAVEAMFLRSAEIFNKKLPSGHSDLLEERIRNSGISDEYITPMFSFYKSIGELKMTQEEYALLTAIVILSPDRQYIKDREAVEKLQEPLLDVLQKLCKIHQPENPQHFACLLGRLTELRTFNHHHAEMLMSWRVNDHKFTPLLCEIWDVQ
Sequence of Peroxisome proliferator-activated receptor delta (Homo sapiens) (Q03181 whole entry, looked up): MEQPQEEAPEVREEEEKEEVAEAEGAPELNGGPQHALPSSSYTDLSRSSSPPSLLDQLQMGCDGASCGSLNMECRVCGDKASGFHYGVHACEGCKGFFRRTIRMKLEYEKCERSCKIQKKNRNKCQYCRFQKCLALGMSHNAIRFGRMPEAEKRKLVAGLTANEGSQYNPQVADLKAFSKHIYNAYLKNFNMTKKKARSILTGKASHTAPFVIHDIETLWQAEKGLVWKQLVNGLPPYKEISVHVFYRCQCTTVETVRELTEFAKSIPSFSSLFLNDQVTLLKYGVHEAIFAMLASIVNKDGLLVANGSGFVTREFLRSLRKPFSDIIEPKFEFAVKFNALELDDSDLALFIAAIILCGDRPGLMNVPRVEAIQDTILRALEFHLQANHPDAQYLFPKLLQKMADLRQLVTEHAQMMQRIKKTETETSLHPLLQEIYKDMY

CC(C)Cc1ccc(C(C)C(=O)O)cc1 (stereo not given)
not listed: [16] | [17] | [18] | [19]
inactive: all other assays above

CN(C)Cc1cc(CN(C)C)c(O)c(CN(C)C)c1
not listed: [12] | [18] | [19]
inactive: all other assays above

CCN1CCCC1=O
not listed: [12]
inactive: all other assays above

C=C(C)OC(C)=O
not listed: [12] | [16] | [17]
inactive: all other assays above

CCOCCO
not listed: [12]
inactive: all other assays above

CCCCOC(=O)CCCCCCCCC(=O)OCCCC
not listed: [12] | [16] | [17]
inactive: all other assays above

CCN(CC)CCOC(=O)c1ccc(N)cc1
not listed: [12] | [16] | [17]
inactive: all other assays above
